Reference: PubChem BioAssay (NCATS)
Values joined by “and” are separate entries in the source; they are usually repeats but may differ in a detail not shown here. Equal values may be shown once. Inconclusive results are not listed. Values without a mark were called inactive. Active and inactive are the calls of the source. The call rests on the fitted dose curve; in most records, active means well fitted cell-killing curve with a large enough effect; inconclusive means small, poorly fitted or top-dose-only effect; inactive means flat fitted curve, though single readings scatter.

assay: Cell Viability - LYMP2-018 (AID 985); conditions: LYMP2-018 lymphoblastoid cells, viability (qHTS); series mostly up to 92.2 µM; activity change, negative = cytotoxicity: at the top concentration;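 further: compound exposure lasted 24 hr at 37 °C; nearly all actives have a fitted effect of over 50% in size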;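 on activity change, negative = cytotoxicity: plate controls were DMSO only for no effect and tetraoctylammonium bromide at 92 µM for full effect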
From the text: NIH Chemical Genomics Center [NCGC]
NIH Molecular Libraries Screening Centers Network [MLSCN]
National Institutes of Environmental Health Sciences [NIEHS]
National Toxicology Program [NTP]
We have developed a 1536-well cell-based assay for quantitative high throughput screening (qHTS) against a number of cell lines to determine in vitro cytotoxicity of small molecules. This particular assay uses a human lymphoblastoid cell line (LYMP2-018) purchased from Coriell Institute for Medical Research.
NCGC Assay Protocol Summary:
The CellTiter-Glo luminescent cell viability assay (Promega) is a homogeneous method to measure the number of viable cells in culture. The end point readout of this assay is based on quantitation of intracellular ATP, an indicator of metabolic activity, using the luciferase reaction. Luciferase catalyzes the oxidation of beetle Luciferin to oxyluciferin and light in the presence of ATP. The luminescent signal is proportional to amount of ATP present.
Using the CellTiter-Glo luminescent cell viability assay, the amount of cellular ATP was measured in the lymphoblastoid cell line with complete culture medium following compound treatment for 24 hours. The assay was performed in opaque white Kalypsys 1536-well plates. In the screen, tetraoctylammonium bromide was used as positive control. Library compounds were measured for their ability to cause acute toxicity in the cell line, as reflected by a decrease in intracellular ATP levels, in a concentration-dependent manner. […] AC50 values were determined from concentration-response data modeled with the standard Hill equation.
qHTS protocol for CellTiter Glo lymphoblastoid cellular assay
[Step] [Parameter] [Value] [Description]
1. Reagent; 5 uL; 2500 lymphoblastoid cells/well
2. Time; 5 hr; 37 C incubation
4. Controls; 23 nL; Tetraoctylammonium bromide 6.4pM to 92 uM
5. Time; 24 hr; 37 C incubation
6. Reagent; 5 uL; CellTiter Glo reagent
7. Time; 30 min; Room Temperature
8. Detection; Luminescence; Viewlux plate reader
Keywords: cell viability, cytotoxicity, lymphoblastoid cell line, luminescence, NTPHTS, NTPHTS_NCGC, NIEHS, DSSTox, MLSMR, MLSCN, NIH Roadmap, qHTS, NCGC
Potency means the concentration at half of the fitted maximal effect.

Question: Which Potency does the source give for CCCCCCCCCCCC[N+](C)(C)CCOc1ccccc1 here?
Answer: The Potency was 39.8 µM (active).

Question: Which Potency does the source give for CC[n+]1c(-c2ccccc2)c2cc(N)ccc2c2ccc(N)cc21 here?
Answer: Its Potency is 10 µM (active).

Question: Which Potency does the source give for Oc1ccc(Cl)cc1Sc1cc(Cl)ccc1O here?
Answer: Its Potency is 39.8 µM (active).

Question: With CNC(=O)Oc1cccc2ccccc12 as the compound, how does the “activity change, negative = cytotoxicity” value read?
Answer: The value was -10.2%.

Question: Which Potency does the source give for CN(C)C(=S)SSC(=S)N(C)C here?
Answer: The Potency was 0.199 µM (active).

Question: For C[C@@H]1C[C@@H]([C@H](O)CC2CC(=O)NC(=O)C2)C(=O)[C@@H](C)C1, which Potency is on record?
Answer: Its Potency is 1 µM (active).

Question: Which “activity change, negative = cytotoxicity” value does the source give for COP(=O)(OC)OC=C(Cl)Cl here?
Answer: Its value is -6.26%.

Question: With O=C(CCl)c1ccc(Cl)cc1Cl as the compound, how does the Potency read?
Answer: Its Potency is 3.16 µM (active).

Question: Which “activity change, negative = cytotoxicity” value does the source give for Oc1c(Br)cc(Br)cc1Br here?
Answer: The value was -9.39%.

assay: Cell Viability - LYMP2-020 (AID 986); conditions: series mostly up to 92.2 µM; activity change, negative = viability loss: at the top concentration; further: nearly all actives have a fitted effect of over 55% in size;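 on activity change, negative = viability loss: plate controls were DMSO only for no effect and tetraoctylammonium bromide at 92 µM for full effect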
In short: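 Luminescent ATP signal (CellTiter-Glo, 30 min at room temperature) is the read-out after 24 h compound treatment of lymphoblastoid cells at 37 C. AC50 values come from Hill-equation fits across concentrations.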

Question: For CCCCCCCCCCCC[N+](C)(C)CCOc1ccccc1, which Potency is on record?
Answer: Its Potency is 39.8 µM (active).

Question: Which Potency does the source give for Oc1ccc(Cl)cc1Cc1cc(Cl)ccc1O here?
Answer: The Potency was 39.8 µM (active).

Question: Which Potency does the source give for CC[n+]1c(-c2ccccc2)c2cc(N)ccc2c2ccc(N)cc21 here?
Answer: The Potency was 15.8 µM (active).

Question: For Oc1ccc(Cl)cc1Sc1cc(Cl)ccc1O, which Potency is on record?
Answer: Its Potency is 39.8 µM (active).

Question: For CNC(=O)Oc1cccc2ccccc12, which “activity change, negative = viability loss” value is on record?
Answer: The value was -6.99%.

Question: Which Potency does the source give for CN(C)C(=S)SSC(=S)N(C)C here?
Answer: Its Potency is 0.398 µM (active).

Question: With C[C@@H]1C[C@@H]([C@H](O)CC2CC(=O)NC(=O)C2)C(=O)[C@@H](C)C1 as the compound, how does the Potency read?
Answer: The Potency was 0.794 µM (active).

Question: Which “activity change, negative = viability loss” value does the source give for COP(=O)(OC)OC=C(Cl)Cl here?
Answer: Its value is -7.2%.

Question: With O=C(CCl)c1ccc(Cl)cc1Cl as the compound, how does the Potency read?
Answer: The Potency was 5.01 µM (active).

Question: With Oc1c(Br)cc(Br)cc1Br as the compound, how does the “activity change, negative = viability loss” value read?
Answer: The value was -5.39%.

assay: Cell Viability - LYMP2-022 (AID 987); conditions: LYMP2-022 lymphoblastoid cell viability; series mostly up to 92.2 µM; viability change, negative = cytotoxic: at the top concentration; further: nearly all actives have a fitted effect of over 55% in size;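 on viability change, negative = cytotoxic: 0% = DMSO alone and full effect = tetraoctylammonium bromide at 92 µM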
In short: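 qHTS: human lymphoblastoid cells 2500/well; 5 hr 37 C; cpd added; 24 hr 37 C; CellTiter-Glo, 30 min RT; luminescence. AC50 via Hill fit; tetraoctylammonium bromide positive ctrl.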

Question: With CCCCCCCCCCCC[N+](C)(C)CCOc1ccccc1 as the compound, how does the Potency read?
Answer: The Potency was 39.8 µM (active).

Question: With CC[n+]1c(-c2ccccc2)c2cc(N)ccc2c2ccc(N)cc21 as the compound, how does the Potency read?
Answer: The Potency was 7.94 µM (active).

Question: For COC(=O)C1=C(C)NC(C)=C(C(=O)OC)C1c1ccccc1[N+](=O)[O-], which Potency is on record?
Answer: Its Potency is 50.1 µM (active).

Question: With CNC(=O)Oc1cccc2ccccc12 as the compound, how does the “viability change, negative = cytotoxic” value read?
Answer: Its value is -13.9%.

Question: With CN(C)C(=S)SSC(=S)N(C)C as the compound, how does the Potency read?
Answer: Its Potency is 0.158 µM (active).

Question: Which Potency does the source give for C[C@@H]1C[C@@H]([C@H](O)CC2CC(=O)NC(=O)C2)C(=O)[C@@H](C)C1 here?
Answer: Its Potency is 794 nM (active) and 1 µM (active).

Question: For COP(=O)(OC)OC=C(Cl)Cl, which “viability change, negative = cytotoxic” value is on record?
Answer: Its value is -18.3%.

Question: Which Potency does the source give for O=C(CCl)c1ccc(Cl)cc1Cl here?
Answer: The Potency was 2 µM (active).

Question: For Oc1c(Br)cc(Br)cc1Br, which “viability change, negative = cytotoxic” value is on record?
Answer: The value was -18.9%.

assay: Cell Viability - LYMP2-024 (AID 988); conditions: LYMP2-024 lymphoblastoid cell viability; series mostly up to 92.2 µM; activity change, negative = cytotoxicity: at the top concentration; further: nearly all actives have a fitted effect of over 60% in size;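 on activity change, negative = cytotoxicity: plate controls were DMSO only for no effect and 92 µM tetraoctylammonium bromide for full effect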
In short: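 Steps: seed 2500 cells/well, 5 hr 37 C; add compound, 24 hr 37 C; add CellTiter-Glo, 30 min room temperature; read luminescence. AC50 derived by Hill modelling of concentration-dependent ATP loss.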

Question: Which Potency does the source give for CCCCCCCCCCCC[N+](C)(C)CCOc1ccccc1 here?
Answer: Its Potency is 39.8 µM (active).

Question: For CC[n+]1c(-c2ccccc2)c2cc(N)ccc2c2ccc(N)cc21, which Potency is on record?
Answer: The Potency was 12.6 µM (active).

Question: For COC(=O)C1=C(C)NC(C)=C(C(=O)OC)C1c1ccccc1[N+](=O)[O-], which Potency is on record?
Answer: Its Potency is 39.8 µM (active).

Question: For CNC(=O)Oc1cccc2ccccc12, which “activity change, negative = cytotoxicity” value is on record?
Answer: The value was -4.39%.

Question: With CN(C)C(=S)SSC(=S)N(C)C as the compound, how does the Potency read?
Answer: Its Potency is 0.251 µM (active).

Question: With C[C@@H]1C[C@@H]([C@H](O)CC2CC(=O)NC(=O)C2)C(=O)[C@@H](C)C1 as the compound, how does the Potency read?
Answer: The Potency was 0.794 µM (active).

Question: With COP(=O)(OC)OC=C(Cl)Cl as the compound, how does the “activity change, negative = cytotoxicity” value read?
Answer: Its value is -13%.

Question: For O=C(CCl)c1ccc(Cl)cc1Cl, which Potency is on record?
Answer: Its Potency is 2.51 µM (active).

Question: For Oc1c(Br)cc(Br)cc1Br, which “activity change, negative = cytotoxicity” value is on record?
Answer: The value was -8.69%.
